Most compounds without a hit are left out; they make up all but 17% or so of the library.
HepG2 viability – qHTS for Inhibitors of TGF-b: Cytotox Counterscreen; HepG2 CAGA-GFP viability, ATP luminescence, 18 h; Potency, µM (titrated, usually from 46.1 µM), without a hit: top-dose activity change, negative = cytotoxicity, most hits filed as cytotoxic; actives 0.76% (n = 410,000); AID 588856, 2011
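CellTiter-Glo luminescence gave cytotoxicity after 18 hours at 37 degrees C. The cells were HepG2 CAGA-GFP in 1% FBS DMEM, stimulated with 500 pg/mL TGF-beta after compound addition. %Activity was normalised to no-cell wells (complete cell-killing) and DMSO (no toxicity), and curves were fitted and classified.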
HT1080 IDH1KD tx – qHTS for induction of synthetic lethality in tumor cells producing 2HG: qHTS for the HT-1080-IDH1KD cell line | HT-1080 IDH1 knockdown viability, ATP luminescence, 48 h | Potency, µM (highest dose often 46.1 µM), inactives show at the top dose activity, negative = toxicity, hits mostly cytotoxic | actives 2% (n = 360,000) | AID 686971, 2013;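 further: 0% = DMSO wells and -100% = cell-free medium wells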
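CellTiter-Glo luminescence after 48 h compound exposure at 37 degrees C of IDH1-knockdown HT-1080 cells in 5% FBS RPMI. %Activity scaled between DMSO wells and cell-free media wells, with curves fitted and assigned curve classes.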
TDP1 cell CPT – qHTS for Inhibitors of human tyrosyl-DNA phosphodiesterase 1 (TDP1): qHTS in cells in presence of CPT. actives 12% (n = 420,000). chicken DT40 Tdp1-/-;hTDP1 cells + 20 nM CPT, ATP luminescence, 48 h. Potency, µM (highest dose often 46.2 µM), without a hit: at the highest dose activity change, negative = growth inhibition, most hits filed as inhibitors. AID 686979, 2013; further: on the % scale 0 is the no-effect control and ±100 the full control effect; nearly all actives have a fitted effect of over 55% in size
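Chicken DT40 Tdp1-/- cells complemented with human TDP1, 400 cells/well, exposed to compounds plus 20 nM camptothecin for at least 48 h at 37 C; viability read as ATP content by CellTiter-Glo luminescence.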
DT40 TDP1 no CPT – qHTS for Inhibitors of human tyrosyl-DNA phosphodiesterase 1 (TDP1): qHTS in cells in absence of CPT; DT40 Tdp1-/- hTDP1 cells, no CPT, ATP luminescence, 48 h; Potency, µM (series often up to 46.2 µM), inactives show at the highest dose activity change, negative = growth inhibition, hits mostly inhibitors; actives 15% (n = 420,000); AID 686978, 2013; further: on the % scale 0 is the no-effect control and ±100 the full control effect; nearly all actives have a fitted effect of over 55% in size
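Chicken DT40 Tdp1-/- cells complemented with human TDP1, screened without camptothecin (DMSO vehicle only), 400 cells/well. Compounds pin-transferred, cells incubated at 37 °C for at least 48 hr. Growth read as ATP-dependent luminescence (CellTiter-Glo, 30 min at RT).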
TGFb inhibitor – qHTS for Inhibitors of TGF-b. HepG2 CAGA-GFP TGF-b/SMAD3 reporter, GFP fluorescence, 18 h; TGF-beta stimulated, 500 pg/mL final. AID 588855, 2011. actives 1.2% (n = 410,000). Potency, µM (titrated, usually from 46.1 µM), inactives show top-dose activity, negative = inhibition, actives largely listed as inhibitors; further: on the % scale 0 is the no-effect control and ±100 the full control effect; nearly all actives have a fitted effect of over 65% in size
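Per well, imaged GFP fluorescence of HEPG2 CAGA-GFP cells gives the signal; cells get compound, then TGF-beta (500 pg/mL final), 18 h at 37 degrees C; %Activity versus -TGF-beta and +DMSO controls.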
HT1080-NT tox – qHTS for induction of synthetic lethality in tumor cells producing 2HG: qHTS for the HT-1080-NT fibrosarcoma cell line; HT-1080-NT fibrosarcoma viability, CellTiter-Glo ATP luminescence, 48 h; Potency, µM (highest dose often 46.1 µM), for the others: top-dose activity, negative = less viability, usual class: cytotoxic; actives 1.6% (n = 360,000);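 further: NT is the 2HG producing partner of a matched IDH1 knockdown line; 0% = DMSO-treated cells and -100% = media-only wells without cells; nearly all actives have a fitted effect of over 55% in size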
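Viability by CellTiter-Glo luminescence after 48 h compound exposure at 37C of HT-1080-NT cells (750/well, RPMI, 5% FBS). % activity scaled between DMSO wells and medium-only wells, then curve-fitted and categorized by curve class.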
An asterisk follows results filed as active; ? = inconclusive; nt = no result shown. The call rests on the fitted dose curve; in most records, active means well fitted curve in the direction sought with a large enough effect; inconclusive means small, poorly fitted or top-dose-only effect, or another doubt; inactive means no such curve, though single readings can be large; an effect the other way counts as inactive or inconclusive. Potency means the concentration at half of the fitted maximal effect.

SMILES	HepG2 viability	HT1080 IDH1KD tx	TDP1 cell CPT	DT40 TDP1 no CPT	TGFb inhibitor	HT1080-NT tox
CCCN1CCc2c(sc(NC(=O)c3ccc(S(=O)(=O)N(C)c4ccccc4)cc3)c2C(=O)NC)C1	-22%	?	?	?	41%	?
O=c1/c(=C/c2ccc([N+](=O)[O-])cc2)sc2n1CCCN=2	-43%	-13%	26µM*	13µM*	?	-14%
Cc1ccc(-c2nn(C)c(=O)c3ccccc23)cc1S(=O)(=O)NCCCN(C)C	-25%	nt	1%	0%	nt	nt
CCC(=O)Nc1ccc(CC)cc1-c1nc2ccccc2n(CC(=O)Nc2cccc(Cl)c2)c1=O	-25%	nt	21µM*	?	-17%	nt
Cc1cc(C)c(CSc2ncnc3nc[nH]c23)c(C)c1	-15%	-2%	-17%	-27%	-12%	-2%
CN1CCN(C(=O)c2cccc(-c3cccc4nccn34)c2)CC1	-7%	9%	14%	-12%	-10%	14%
COc1ccc(NC(=O)c2oc3ccc(S(=O)(=O)N4CCCCC4)cc3c2C)cc1Cl	-9%	nt	9.2µM*	13µM*	-16%	nt
CC(Sc1nc2ccccc2s1)C(=O)N1CCOCC1 (configuration not stated)	-4%	-1%	4%	0%	1%	-2%
CN1CCN(C(=O)c2cc3c(s2)-c2ccccc2S(=O)(=O)C3)CC1	-13%	1%	2%	-18%	-27%	-13%
COc1ccc(-c2onc(C)c2C)cc1S(=O)(=O)NCC(C)c1ccccc1 (configuration not stated)	-5%	nt	?	?	-15%	nt
Cc1ccc(NC(=O)CSc2ncc3c(n2)-c2ccc(Cl)cc2N(C)S3(=O)=O)cc1F	-13%	nt	23µM*	?	0%	nt
Cc1noc(C)c1C(=O)OCC(=O)Nc1ccccc1C(=O)NC(C)c1ccccc1 (configuration not stated)	-2%	-2%	29µM*	21µM*	3%	-22%
CC(=O)c1c(C)[nH]c(C(=O)NCc2cccc(Cl)c2)c1C	5%	3%	20%	-2%	0%	7%
COCOCCn1cc(CN2CCS(=O)(=O)N(Cc3ccc(-c4ccc(OC)c(OC)c4)cc3)C(C)C2=O)nn1 (configuration not stated)	-26%	1%	16µM*	10µM*	-10%	10%
COc1ccc2nc(NC(=O)C3CCN(S(=O)(=O)c4cnc[nH]4)CC3)sc2c1	-22%	-10%	-29%	-16%	2%	-8%
COC[C@@H]1CCCN1c1ccc2c(c1)O[C@H](COCc1ccccc1)CN([C@H](C)c1ccccc1)S2(=O)=O	nt	-2%	?	21µM*	nt	12%
COC(=O)c1cccc(CC2(C)C(=O)Nc3cc(-c4ccccc4Cl)ccc32)c1 (configuration not stated)	-21%	?	16µM*	?	7%	?
CCCc1cc(=O)oc2c(C)c(OCC(=O)NC3CCN(Cc4ccccc4)CC3)ccc12	8%	0%	18µM*	?	-9%	9%
O=C(Nc1ccccc1)c1c2c(nc3ccccc13)CCCC2	9%	10%	-1%	6%	-4%	-14%
CCc1ccc(-c2cc(C)no2)cc1S(=O)(=O)N1CCN(c2cc(C)ccc2C)CC1	-8%	-5%	?	16µM*	-12%	-1%
CC(C)CC1C(=O)N(Cc2cn(CCC3OCCO3)nn2)CCS(=O)(=O)N1Cc1ccc(-c2cccc(CO)c2)cc1 (configuration not stated)	-24%	5%	?	23µM*	0%	12%
CCC(=O)N(Cc1cc2c(C)cc(C)cc2[nH]c1=O)C1CCCCC1	-33%	-12%	?	?	3%	-16%

Compound activity: PubChem, National Center for Advancing Translational Sciences (NCATS)
